From paper PMC7862700, “An all-to-all approach to the identification of sequence-specific readers for epigenetic DNA modifications on cytosine”

Legend:
Assay in all cases: DAPPL (digital affinity profiling via proximity ligation, sequencing); 10 mM Tris-HCl pH 7.5, 50 mM NaCl, 1 mM DTT, 4% glycerol, room temperature, 30 min; GST-TFs on glutathione beads, 16-mer random dsDNA library, 0.1% formaldehyde crosslink after washing; high values mean tight binding
Settings in all cases: protein: recombinant; tags: N-terminal GST; dsDNA, one strand shown
[1] = target: T1, FLI1 (Homo sapiens, UniProt Q01543 1-452)
T1 sequence: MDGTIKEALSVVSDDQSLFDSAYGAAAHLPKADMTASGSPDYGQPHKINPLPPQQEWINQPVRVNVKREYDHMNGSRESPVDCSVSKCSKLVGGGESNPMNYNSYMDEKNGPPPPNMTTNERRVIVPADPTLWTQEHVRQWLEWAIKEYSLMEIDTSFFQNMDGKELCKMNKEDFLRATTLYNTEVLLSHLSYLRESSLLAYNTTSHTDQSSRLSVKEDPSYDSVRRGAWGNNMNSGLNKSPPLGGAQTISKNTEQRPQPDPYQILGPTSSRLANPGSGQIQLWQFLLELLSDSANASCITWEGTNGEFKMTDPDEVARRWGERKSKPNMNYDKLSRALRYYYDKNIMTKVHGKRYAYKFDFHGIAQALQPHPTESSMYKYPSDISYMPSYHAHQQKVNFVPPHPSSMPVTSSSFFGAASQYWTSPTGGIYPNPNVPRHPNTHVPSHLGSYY
How it was run: (§1)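 Binding signal is given per hexamer as its read frequency for a factor divided by its frequency in the tag-only sample. GST-fused human transcription factors were expressed in yeast, captured on glutathione beads, barcoded with DNA and pooled with that sample, then incubated with 200 nmole of a 16-mer random double-stranded DNA library in Tris/NaCl/DTT/glycerol buffer for 30 min at room temperature. The pools were then washed, crosslinked, proximity-ligated, amplified by PCR and sequenced on an Illumina NextSeq500.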

[2] = target: T2, ELK1 (Homo sapiens, UniProt P19419 1-428)
T2 sequence: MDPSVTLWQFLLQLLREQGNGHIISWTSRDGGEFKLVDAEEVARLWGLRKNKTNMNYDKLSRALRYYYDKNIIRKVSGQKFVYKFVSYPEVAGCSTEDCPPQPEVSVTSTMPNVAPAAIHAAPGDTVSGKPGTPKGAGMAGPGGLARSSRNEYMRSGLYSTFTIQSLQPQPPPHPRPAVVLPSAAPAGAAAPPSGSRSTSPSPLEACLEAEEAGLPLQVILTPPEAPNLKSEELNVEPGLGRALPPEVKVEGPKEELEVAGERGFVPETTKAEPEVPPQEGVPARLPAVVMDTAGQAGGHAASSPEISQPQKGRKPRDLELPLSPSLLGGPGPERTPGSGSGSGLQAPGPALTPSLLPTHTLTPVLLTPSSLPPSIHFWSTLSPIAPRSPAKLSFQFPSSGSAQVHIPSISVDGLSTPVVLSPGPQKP
How it was run: as §1

[3] = target: T3, GABPA (Homo sapiens, UniProt Q06546 1-454)
T3 sequence: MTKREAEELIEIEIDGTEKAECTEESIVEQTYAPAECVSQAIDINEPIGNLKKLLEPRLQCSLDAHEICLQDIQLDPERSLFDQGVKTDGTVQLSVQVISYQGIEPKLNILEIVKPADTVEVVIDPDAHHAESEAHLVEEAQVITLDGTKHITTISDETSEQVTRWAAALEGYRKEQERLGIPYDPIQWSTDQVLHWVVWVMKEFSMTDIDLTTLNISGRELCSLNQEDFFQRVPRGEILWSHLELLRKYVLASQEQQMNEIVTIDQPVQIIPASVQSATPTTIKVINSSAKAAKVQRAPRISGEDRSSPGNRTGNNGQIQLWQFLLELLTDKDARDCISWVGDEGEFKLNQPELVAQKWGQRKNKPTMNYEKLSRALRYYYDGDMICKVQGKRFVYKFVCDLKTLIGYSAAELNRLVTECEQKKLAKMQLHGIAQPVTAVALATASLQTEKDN
How it was run: as §1

[4] = target: T4, ERG (Homo sapiens, UniProt P11308 1-479)
T4 sequence: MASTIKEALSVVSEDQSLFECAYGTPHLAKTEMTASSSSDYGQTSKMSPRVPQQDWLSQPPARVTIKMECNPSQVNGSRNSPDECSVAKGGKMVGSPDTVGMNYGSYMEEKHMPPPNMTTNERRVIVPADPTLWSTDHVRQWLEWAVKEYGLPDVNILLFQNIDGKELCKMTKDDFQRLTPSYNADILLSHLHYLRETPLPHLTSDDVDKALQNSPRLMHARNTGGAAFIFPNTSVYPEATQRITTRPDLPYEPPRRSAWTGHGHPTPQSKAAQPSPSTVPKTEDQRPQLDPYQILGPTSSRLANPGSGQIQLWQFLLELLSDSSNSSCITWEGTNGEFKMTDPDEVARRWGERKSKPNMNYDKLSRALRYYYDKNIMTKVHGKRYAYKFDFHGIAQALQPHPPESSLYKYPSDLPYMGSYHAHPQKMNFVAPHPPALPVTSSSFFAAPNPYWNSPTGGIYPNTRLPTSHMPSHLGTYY
How it was run: as §1

[5] = target: ELF1 (Homo sapiens, UniProt P32519 1-619)
Chain of ELF1 (P32519 whole entry): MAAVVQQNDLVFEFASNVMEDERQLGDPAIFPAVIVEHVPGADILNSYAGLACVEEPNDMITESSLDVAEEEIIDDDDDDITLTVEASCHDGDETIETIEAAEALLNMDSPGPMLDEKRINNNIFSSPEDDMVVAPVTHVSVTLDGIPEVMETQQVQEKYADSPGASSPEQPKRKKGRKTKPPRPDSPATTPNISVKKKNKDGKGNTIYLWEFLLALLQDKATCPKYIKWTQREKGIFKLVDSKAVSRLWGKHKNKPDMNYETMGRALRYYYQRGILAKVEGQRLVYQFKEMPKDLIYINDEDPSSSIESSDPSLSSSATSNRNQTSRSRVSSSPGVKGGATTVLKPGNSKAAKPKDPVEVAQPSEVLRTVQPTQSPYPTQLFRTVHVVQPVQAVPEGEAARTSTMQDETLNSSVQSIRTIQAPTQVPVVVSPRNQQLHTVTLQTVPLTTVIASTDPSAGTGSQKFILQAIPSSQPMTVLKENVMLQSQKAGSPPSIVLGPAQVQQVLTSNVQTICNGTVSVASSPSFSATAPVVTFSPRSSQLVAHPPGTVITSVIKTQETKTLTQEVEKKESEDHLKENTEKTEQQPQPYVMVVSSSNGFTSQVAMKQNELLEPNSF
How it was run: as §1

[6] = target: T5, EHF (Homo sapiens, UniProt Q9NZC4 1-300)
T5 sequence: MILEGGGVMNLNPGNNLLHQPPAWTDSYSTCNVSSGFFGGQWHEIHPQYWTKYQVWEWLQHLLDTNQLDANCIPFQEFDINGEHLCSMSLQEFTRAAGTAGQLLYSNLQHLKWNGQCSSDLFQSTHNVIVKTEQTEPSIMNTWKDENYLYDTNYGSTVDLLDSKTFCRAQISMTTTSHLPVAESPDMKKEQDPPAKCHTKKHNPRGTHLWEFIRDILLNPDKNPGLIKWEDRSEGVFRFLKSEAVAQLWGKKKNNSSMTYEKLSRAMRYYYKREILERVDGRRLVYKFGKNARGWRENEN
How it was run: as §1

[7] = target: SPI1 (Homo sapiens, UniProt P17947 1-270)
How it was run: as §1

[8] = target: SPIB (Homo sapiens, UniProt Q01892 1-262)
Chain of SPIB (Q01892 whole entry): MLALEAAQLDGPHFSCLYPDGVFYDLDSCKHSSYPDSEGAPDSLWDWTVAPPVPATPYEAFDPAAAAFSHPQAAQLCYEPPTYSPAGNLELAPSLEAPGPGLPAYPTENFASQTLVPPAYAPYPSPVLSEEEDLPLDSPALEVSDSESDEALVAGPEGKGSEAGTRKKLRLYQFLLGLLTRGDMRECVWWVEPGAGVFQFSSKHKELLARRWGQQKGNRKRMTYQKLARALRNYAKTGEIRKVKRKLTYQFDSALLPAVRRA
How it was run: as §1

[9] = target: T6, ELK3 (Homo sapiens, UniProt P41970 1-407)
T6 sequence: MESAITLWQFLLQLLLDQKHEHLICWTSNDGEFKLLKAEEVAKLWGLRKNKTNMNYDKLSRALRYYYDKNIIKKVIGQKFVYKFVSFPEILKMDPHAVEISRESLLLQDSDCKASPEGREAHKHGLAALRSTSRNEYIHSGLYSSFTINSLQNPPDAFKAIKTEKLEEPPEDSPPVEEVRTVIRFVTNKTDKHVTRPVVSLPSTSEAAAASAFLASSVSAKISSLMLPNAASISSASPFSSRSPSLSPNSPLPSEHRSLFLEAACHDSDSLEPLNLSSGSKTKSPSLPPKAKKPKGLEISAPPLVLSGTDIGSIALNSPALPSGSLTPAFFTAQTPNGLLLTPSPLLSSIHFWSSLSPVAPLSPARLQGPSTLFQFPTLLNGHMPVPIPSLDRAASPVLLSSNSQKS
How it was run: as §1

[10] = target: T7, FEV (Homo sapiens, UniProt Q99581 1-238)
T7 sequence: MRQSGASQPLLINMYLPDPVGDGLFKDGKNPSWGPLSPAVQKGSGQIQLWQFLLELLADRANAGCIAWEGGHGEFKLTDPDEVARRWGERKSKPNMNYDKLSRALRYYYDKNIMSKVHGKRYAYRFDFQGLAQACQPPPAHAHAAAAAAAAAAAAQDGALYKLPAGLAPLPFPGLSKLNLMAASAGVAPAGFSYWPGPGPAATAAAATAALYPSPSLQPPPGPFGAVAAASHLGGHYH
How it was run: as §1

[11] = target: ETV5 (Homo sapiens, UniProt P41161 1-510)
Chain of ETV5 (P41161 whole entry): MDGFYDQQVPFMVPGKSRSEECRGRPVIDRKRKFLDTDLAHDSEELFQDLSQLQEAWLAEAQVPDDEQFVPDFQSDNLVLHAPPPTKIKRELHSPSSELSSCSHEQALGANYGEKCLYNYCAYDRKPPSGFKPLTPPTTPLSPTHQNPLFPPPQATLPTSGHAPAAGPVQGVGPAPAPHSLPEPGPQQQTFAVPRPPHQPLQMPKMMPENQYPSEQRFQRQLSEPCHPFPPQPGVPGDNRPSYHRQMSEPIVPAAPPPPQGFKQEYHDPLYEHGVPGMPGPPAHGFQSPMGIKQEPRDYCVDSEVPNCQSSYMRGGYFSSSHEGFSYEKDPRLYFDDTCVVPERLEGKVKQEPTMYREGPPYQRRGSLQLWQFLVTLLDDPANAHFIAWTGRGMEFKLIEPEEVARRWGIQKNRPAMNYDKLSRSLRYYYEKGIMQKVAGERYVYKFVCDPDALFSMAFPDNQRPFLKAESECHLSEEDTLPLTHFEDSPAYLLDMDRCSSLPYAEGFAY
How it was run: as §1

[12] = target: T8, SPIC (Homo sapiens, UniProt Q8N5J4 1-248)
T8 sequence: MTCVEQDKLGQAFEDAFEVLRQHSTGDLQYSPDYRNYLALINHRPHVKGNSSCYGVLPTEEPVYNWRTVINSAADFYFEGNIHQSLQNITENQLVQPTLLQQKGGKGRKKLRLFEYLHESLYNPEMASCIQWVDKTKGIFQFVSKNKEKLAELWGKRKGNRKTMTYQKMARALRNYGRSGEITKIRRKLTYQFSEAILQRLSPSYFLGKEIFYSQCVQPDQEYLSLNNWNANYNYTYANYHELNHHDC
How it was run: as §1

[13] = target: ELF4 (Homo sapiens, UniProt Q99607 1-663)
Chain of ELF4 (Q99607 whole entry): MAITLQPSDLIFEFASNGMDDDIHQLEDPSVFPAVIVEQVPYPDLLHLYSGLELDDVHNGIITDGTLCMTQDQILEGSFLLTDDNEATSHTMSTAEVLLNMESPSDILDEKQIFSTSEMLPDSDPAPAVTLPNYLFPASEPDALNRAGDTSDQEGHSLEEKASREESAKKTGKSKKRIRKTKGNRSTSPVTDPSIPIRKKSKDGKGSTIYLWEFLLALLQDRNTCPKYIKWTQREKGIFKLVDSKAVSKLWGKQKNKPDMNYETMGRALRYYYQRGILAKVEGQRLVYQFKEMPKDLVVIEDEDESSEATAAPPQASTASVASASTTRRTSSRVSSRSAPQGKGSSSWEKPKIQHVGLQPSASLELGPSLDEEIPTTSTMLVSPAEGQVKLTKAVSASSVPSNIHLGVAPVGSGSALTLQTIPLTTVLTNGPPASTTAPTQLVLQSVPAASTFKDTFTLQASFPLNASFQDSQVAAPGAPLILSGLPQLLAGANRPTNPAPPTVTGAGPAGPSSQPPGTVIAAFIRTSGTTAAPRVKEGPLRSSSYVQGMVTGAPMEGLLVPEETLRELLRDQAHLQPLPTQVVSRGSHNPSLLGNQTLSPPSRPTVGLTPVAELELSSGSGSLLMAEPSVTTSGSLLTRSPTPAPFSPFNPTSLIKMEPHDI
How it was run: as §1

[14] = target: ETV1 (Homo sapiens, UniProt P50549 1-477)
Chain of ETV1 (P50549 whole entry): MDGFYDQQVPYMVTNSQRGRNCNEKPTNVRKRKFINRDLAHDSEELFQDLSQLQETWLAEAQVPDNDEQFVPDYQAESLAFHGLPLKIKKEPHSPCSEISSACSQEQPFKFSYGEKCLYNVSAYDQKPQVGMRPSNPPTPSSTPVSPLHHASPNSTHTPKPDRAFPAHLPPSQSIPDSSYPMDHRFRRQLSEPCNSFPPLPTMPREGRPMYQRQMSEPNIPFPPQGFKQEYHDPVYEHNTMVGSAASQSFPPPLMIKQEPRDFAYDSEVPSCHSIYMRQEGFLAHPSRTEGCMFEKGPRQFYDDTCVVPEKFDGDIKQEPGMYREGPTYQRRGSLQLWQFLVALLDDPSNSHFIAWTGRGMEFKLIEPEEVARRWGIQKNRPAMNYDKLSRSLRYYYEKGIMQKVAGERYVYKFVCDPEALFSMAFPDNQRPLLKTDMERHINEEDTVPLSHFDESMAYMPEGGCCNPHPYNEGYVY
How it was run: as §1

[15] = target: T9, ERF (Homo sapiens, UniProt P50548 1-548)
T9 sequence: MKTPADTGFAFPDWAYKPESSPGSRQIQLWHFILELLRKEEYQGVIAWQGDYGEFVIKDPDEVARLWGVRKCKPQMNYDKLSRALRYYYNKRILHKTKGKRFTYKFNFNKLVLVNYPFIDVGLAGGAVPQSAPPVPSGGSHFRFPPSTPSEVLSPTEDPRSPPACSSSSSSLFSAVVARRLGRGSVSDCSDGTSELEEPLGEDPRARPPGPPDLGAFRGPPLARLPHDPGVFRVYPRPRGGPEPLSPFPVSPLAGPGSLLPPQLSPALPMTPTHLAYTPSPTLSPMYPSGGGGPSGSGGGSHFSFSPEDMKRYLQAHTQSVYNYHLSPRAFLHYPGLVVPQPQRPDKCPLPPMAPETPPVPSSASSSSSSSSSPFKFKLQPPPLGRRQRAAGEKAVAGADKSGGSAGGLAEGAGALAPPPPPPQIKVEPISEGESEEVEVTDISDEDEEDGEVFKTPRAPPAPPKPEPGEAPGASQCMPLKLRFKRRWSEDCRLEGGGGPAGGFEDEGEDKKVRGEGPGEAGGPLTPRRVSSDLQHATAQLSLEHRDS
How it was run: as §1

[16] = target: T10, ETV3L (Homo sapiens, UniProt Q6ZN32 1-361)
T10 sequence: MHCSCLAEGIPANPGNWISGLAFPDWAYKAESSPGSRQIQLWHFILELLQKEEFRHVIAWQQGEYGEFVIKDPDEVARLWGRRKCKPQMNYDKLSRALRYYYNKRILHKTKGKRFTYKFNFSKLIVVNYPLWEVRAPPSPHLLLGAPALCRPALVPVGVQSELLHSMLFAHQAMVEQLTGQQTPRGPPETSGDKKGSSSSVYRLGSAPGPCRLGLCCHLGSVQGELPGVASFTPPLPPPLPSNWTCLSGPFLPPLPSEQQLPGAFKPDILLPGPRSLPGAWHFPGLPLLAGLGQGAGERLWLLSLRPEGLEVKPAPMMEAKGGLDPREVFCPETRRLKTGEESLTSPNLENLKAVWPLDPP
How it was run: as §1

[17] = target: T11, ETS2 (Homo sapiens, UniProt P15036 1-469)
T11 sequence: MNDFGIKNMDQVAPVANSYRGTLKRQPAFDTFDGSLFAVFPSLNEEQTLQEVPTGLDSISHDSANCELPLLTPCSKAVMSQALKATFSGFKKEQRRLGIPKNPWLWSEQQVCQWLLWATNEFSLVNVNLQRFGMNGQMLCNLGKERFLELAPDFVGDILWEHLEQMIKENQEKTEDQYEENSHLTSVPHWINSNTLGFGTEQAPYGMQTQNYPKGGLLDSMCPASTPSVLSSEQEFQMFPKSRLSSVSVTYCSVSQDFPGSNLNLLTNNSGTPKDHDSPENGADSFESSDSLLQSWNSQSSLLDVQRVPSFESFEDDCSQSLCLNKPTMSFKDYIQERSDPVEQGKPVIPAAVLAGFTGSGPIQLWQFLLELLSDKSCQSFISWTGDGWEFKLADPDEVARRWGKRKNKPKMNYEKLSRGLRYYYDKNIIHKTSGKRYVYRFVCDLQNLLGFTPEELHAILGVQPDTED
How it was run: as §1

[18] = target: T12, ELF5 (Homo sapiens, UniProt Q9UKW6-2 1-255)
T12 sequence: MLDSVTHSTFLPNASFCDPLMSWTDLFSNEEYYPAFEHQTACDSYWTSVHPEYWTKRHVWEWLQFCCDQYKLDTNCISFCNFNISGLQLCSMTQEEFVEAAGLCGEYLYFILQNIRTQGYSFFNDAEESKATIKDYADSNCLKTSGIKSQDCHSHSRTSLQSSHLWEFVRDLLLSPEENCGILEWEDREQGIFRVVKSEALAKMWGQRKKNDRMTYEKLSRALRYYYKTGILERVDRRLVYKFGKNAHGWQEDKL
How it was run: as §1

[19] = target: T13, ETV3 (Homo sapiens, UniProt P41162-2 1-143)
T13 sequence: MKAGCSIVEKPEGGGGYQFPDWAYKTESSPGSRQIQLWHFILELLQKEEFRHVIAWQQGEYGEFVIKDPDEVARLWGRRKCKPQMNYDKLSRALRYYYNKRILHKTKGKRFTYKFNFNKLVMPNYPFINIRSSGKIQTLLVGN
How it was run: as §1

[20] = target: ETV6 (Homo sapiens, UniProt P41212 1-452)
Chain of ETV6 (P41212 whole entry): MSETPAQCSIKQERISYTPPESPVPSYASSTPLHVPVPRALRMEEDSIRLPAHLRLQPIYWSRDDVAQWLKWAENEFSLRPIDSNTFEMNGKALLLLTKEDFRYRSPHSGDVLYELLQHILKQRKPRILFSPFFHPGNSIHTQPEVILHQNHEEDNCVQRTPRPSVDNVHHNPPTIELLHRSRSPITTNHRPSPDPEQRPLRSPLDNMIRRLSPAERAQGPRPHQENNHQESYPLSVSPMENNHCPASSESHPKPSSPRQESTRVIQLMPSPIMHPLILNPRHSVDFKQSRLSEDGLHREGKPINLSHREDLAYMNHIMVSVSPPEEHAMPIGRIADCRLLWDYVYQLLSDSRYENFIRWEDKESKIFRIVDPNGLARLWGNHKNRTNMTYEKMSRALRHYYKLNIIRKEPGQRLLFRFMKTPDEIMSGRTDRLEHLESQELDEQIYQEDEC
How it was run: as §1

Sequence: CTGCGG
- binding signal [1]: 1.23 fold enrichment (6-mer frequency, TF over GST control)
- binding signal [2]: 1.26 fold enrichment (6-mer frequency, TF over GST control)
- binding signal [3]: 1.05 fold enrichment (6-mer frequency, TF over GST control)
- binding signal [4]: 1.1 fold enrichment (6-mer frequency, TF over GST control)
- binding signal [5]: 1.18 fold enrichment (6-mer frequency, TF over GST control)
- binding signal [6]: 1.3 fold enrichment (6-mer frequency, TF over GST control)
- binding signal [7]: 1.03 fold enrichment (6-mer frequency, TF over GST control)
- binding signal [8]: 1.09 fold enrichment (6-mer frequency, TF over GST control)
- binding signal [9]: 1.05 fold enrichment (6-mer frequency, TF over GST control)
- binding signal [10]: 1.07 fold enrichment (6-mer frequency, TF over GST control)
- binding signal [11]: 1.16 fold enrichment (6-mer frequency, TF over GST control)
- binding signal [12]: 1.06 fold enrichment (6-mer frequency, TF over GST control)
- binding signal [13]: 1.14 fold enrichment (6-mer frequency, TF over GST control)
- binding signal [14]: 1.15 fold enrichment (6-mer frequency, TF over GST control)
- binding signal [15]: 1.04 fold enrichment (6-mer frequency, TF over GST control)
- binding signal [16]: 1.17 fold enrichment (6-mer frequency, TF over GST control)
- binding signal [17]: 1.12 fold enrichment (6-mer frequency, TF over GST control)
- binding signal [18]: 1.06 fold enrichment (6-mer frequency, TF over GST control)
- binding signal [19]: 1.14 fold enrichment (6-mer frequency, TF over GST control)
- binding signal [20]: 1.09 fold enrichment (6-mer frequency, TF over GST control)
